{
  "source": "PubChem BioAssay AID1259415",
  "about": "(National Center for Advancing Translational Sciences (NCATS), 2018)",
  "note": "Hit rate of the full screen: of about 410,000 compounds, about 18,000 (4.4%) were called active. About 7% were inconclusive and are not listed. The full list was thinned out, with actives kept by preference. Unmarked numbers belong to inactive results. Rule as the data show it: active = activity change below about -60%; inconclusive = no clear call, values can overlap the other calls; inactive = above about -39%. % is scaled to controls: 0 for no effect and ±100 for the full control effect.",
  "data": [
    {"test": "qHTS Assay for inhibitors of the human cytomegalovirus (HCMV)", "settings": "HFF cells, HCMV-luciferase reporter, 72 h; at 57.5 µM; active compounds read low", "procedure,_shortened": "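Steps: HFFs plated, 16 h 37C; compounds added; HCMV-luciferase added to MOI 1 PFU/cell; 72 h 37C; OneGlo reagent, 5 min room temperature; luminescence read, normalized to controls.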", "values": [
      {"smiles": "CCC(C)NCCOCCOc1ccc(Br)cc1C", "note": "(centres undefined)", "activity change, negative = inhibition": "-37.4%"},
      {"smiles": "COc1ccc(Cn2c(-c3ccc(Cl)cc3)c[n+]3ccccc23)cc1", "activity change, negative = inhibition": "-95.3% (active)"},
      {"smiles": "CCc1ccccc1N1C(=O)CN(S(=O)(=O)CC)CC1(C)C(=O)NC1CCCCC1", "note": "(centres undefined)", "activity change, negative = inhibition": "0%"},
      {"smiles": "COc1ccccc1N1CC(C(=O)Nc2nnc(SCC(=O)NC(C)C)s2)CC1=O", "note": "(centres undefined)", "activity change, negative = inhibition": "45.2%"},
      {"smiles": "C=CCOc1ccc(C(=O)Nc2ccccc2C(=O)N2CCCC2)cc1", "activity change, negative = inhibition": "3.09%"},
      {"smiles": "Cc1ccc(S(=O)(=O)NCc2nc3nc(C)cc(C)n3n2)cc1", "activity change, negative = inhibition": "14.6%"},
      {"smiles": "CCCCNc1c(-c2cccc(Sc3ccc(OC)cc3)c2)nc2ccccn12", "activity change, negative = inhibition": "-28.4%"},
      {"smiles": "CC[C@H](C)[C@H]1CNC(=O)C(=O)N1CC1CCN(CCc2ccc(OC)c(OC)c2)CC1", "activity change, negative = inhibition": "15.6%"},
      {"smiles": "CC1C(c2ccccc2)=[N+]([O-])C2(CCCC2)N1O", "note": "(centres undefined)", "activity change, negative = inhibition": "21.7%"},
      {"smiles": "Cc1ccc(NC(=O)Cn2cnc3nc4c(cc3c2=O)CCCC4)cc1Cl", "activity change, negative = inhibition": "19.1%"},
      {"smiles": "COc1cccc(CCNC(=O)c2cccc(NC(=O)C3=C(C)OCCS3)c2)c1", "activity change, negative = inhibition": "-34.7%"},
      {"smiles": "Cc1c(CNC2CCCCC2)c(C(=O)O)c(C)n1Cc1cccc(Cl)c1", "activity change, negative = inhibition": "-85.4% (active)"},
      {"smiles": "O=C(Nc1ccccc1Cl)N1CCC(CN2CCCC2)CC1", "activity change, negative = inhibition": "37.3%"},
      {"smiles": "COc1cc(/C=C2/SC(=S)N(Cc3ccccc3)C2=O)cc(OC)c1O", "activity change, negative = inhibition": "-63.1% (active)"},
      {"smiles": "O=C(CN1CCN(Cc2ccc(F)cc2Cl)C1=O)NCc1cccs1", "activity change, negative = inhibition": "-20.5%"},
      {"smiles": "CCCC12CN3CC(C)(CN(C1)C3c1ccccc1Cl)C2=O", "note": "(centres undefined)", "activity change, negative = inhibition": "1.49%"},
      {"smiles": "O=C1/C(=C/c2cccs2)SC(=S)N1C1CCS(=O)(=O)C1", "note": "(centres undefined)", "activity change, negative = inhibition": "-80.8% (active)"},
      {"smiles": "OCCC1CN(Cc2ccc3nsnc3c2)CCN1C1CCCCC1", "note": "(centres undefined)", "activity change, negative = inhibition": "11.1%"},
      {"smiles": "Cc1ccc(CNS(=O)(=O)c2ccc(C(=O)N(C)C)s2)cc1", "activity change, negative = inhibition": "1.6%"},
      {"smiles": "Cn1c(=O)cc(OCC(=O)N2CCN(c3ccccc3)CC2)c2ccccc21", "activity change, negative = inhibition": "0.385%"},
      {"smiles": "COc1ccc(Cn2ccn(Cc3cccc(OC)c3)c(=O)c2=O)cc1", "activity change, negative = inhibition": "6.59%"},
      {"smiles": "CCOC(=O)c1ccc(-c2ccc(/C=C(\\C#N)C(=O)Nc3ccc(OCC)cc3)o2)cc1", "activity change, negative = inhibition": "4.93%"},
      {"smiles": "CNS(=O)(=O)c1ccc(C(=O)NCC(=O)NCCc2ccc3c(c2)OCCO3)cc1", "activity change, negative = inhibition": "-5.01%"},
      {"smiles": "COc1ccccc1N(CC(=O)Nc1c(C)n(C)n(-c2ccccc2)c1=O)S(=O)(=O)c1ccccc1", "activity change, negative = inhibition": "-32%"},
      {"smiles": "O=C(CSc1nc(=O)n2ccccc2n1)Nc1ccc2c(c1)OCCO2", "activity change, negative = inhibition": "-0.0406%"},
      {"smiles": "COc1ccc(CCn2c(O)c(C=NC3CC3)c(=O)[nH]c2=O)cc1OC", "activity change, negative = inhibition": "-4.78%"},
      {"smiles": "COc1ccc(CNC(=O)CSc2nc3ccccc3nc2Cc2ccccc2)cc1", "activity change, negative = inhibition": "-15%"},
      {"smiles": "O=C(Nc1nnc(C2COc3ccccc3O2)o1)c1ccc(F)cc1", "note": "(centres undefined)", "activity change, negative = inhibition": "-81.3% (active)"},
      {"smiles": "CCOC(=O)C(=Cc1ccccc1OC)C(=O)OCC", "activity change, negative = inhibition": "-65.2% (active)"},
      {"smiles": "CCCCCn1c(=O)[nH]c2cc(C(=O)Nc3ccc(F)cc3)ccc2c1=O", "activity change, negative = inhibition": "3.61%"},
      {"smiles": "Cc1ccc(-c2nn3c(=O)cc(CN4CCN(S(=O)(=O)c5ccc(Cl)cc5)CC4)nc3s2)cc1", "activity change, negative = inhibition": "-1.44%"},
      {"smiles": "Cc1c(NS(=O)(=O)c2ccc(Cl)cc2)c(=O)n(-c2ccccc2)n1C", "activity change, negative = inhibition": "8.64%"},
      {"smiles": "CCc1ccc(Sc2cc(C(=O)NCCCOC(C)C)c3ccccc3n2)cc1", "activity change, negative = inhibition": "-34.7%"},
      {"smiles": "O=C(NCCc1ccc(F)cc1)c1ccc(S(=O)(=O)N2CCCCC2)cc1", "activity change, negative = inhibition": "-3.57%"},
      {"smiles": "Nc1ncnc(Nc2cccc(Cl)c2Cl)n1", "activity change, negative = inhibition": "8.97%"},
      {"smiles": "CC(=O)Nc1ccc(NC(=O)C(C)OC(=O)c2ccccc2C(=O)c2ccc(Cl)c([N+](=O)[O-])c2)cc1", "note": "(centres undefined)", "activity change, negative = inhibition": "-83.7% (active)"},
      {"smiles": "O=C(Nc1cccc(-c2cscn2)c1)C1CCN(Cc2ccsc2)CC1", "activity change, negative = inhibition": "-33.6%"},
      {"smiles": "O=C(CC1N=C2c3ccccc3N=C(SCc3ccc(F)cc3)N2C1=O)NCc1cccs1", "note": "(centres undefined)", "activity change, negative = inhibition": "30.3%"},
      {"smiles": "c1c2c(cc3sc(N4CCCCC4)nc13)OCCO2", "activity change, negative = inhibition": "-64.2% (active)"},
      {"smiles": "CC(C)(C)Oc1ccccc1Nc1nc(NCCO)nc(N2CCCC2)n1", "activity change, negative = inhibition": "1.45%"},
      {"smiles": "N#Cc1cccc(NC(=O)C2CCCN(C(=O)c3ccc(Cl)cc3)C2)c1", "note": "(centres undefined)", "activity change, negative = inhibition": "-66% (active)"},
      {"smiles": "CC[n+]1cc(C)ccc1/C=C/c1ccc(N(C)C)cc1", "activity change, negative = inhibition": "-99.4% (active)"},
      {"smiles": "CC(=O)Nc1ccc(Nc2c3ccccc3nc3ccccc23)cc1", "activity change, negative = inhibition": "-99.6% (active)"},
      {"smiles": "CCCSC1=C(C#N)C(c2ccccc2C)C(C(=O)OC)C(=O)N1", "note": "(centres undefined)", "activity change, negative = inhibition": "-10.3%"},
      {"smiles": "COc1ccc(-c2nc3c(c(SCC(=O)Nc4ccc(C(=O)O)cc4)n2)Cc2ccccc2O3)cc1", "activity change, negative = inhibition": "42.3%"},
      {"smiles": "CC1CCCN(Cc2nc3c(c(=O)n(C)c(=O)n3C)n2CC(=O)c2ccccc2)C1", "note": "(centres undefined)", "activity change, negative = inhibition": "-14.9%"},
      {"smiles": "Cc1ccc(-c2cc(=O)c3ccc(F)cc3[nH]2)cc1", "activity change, negative = inhibition": "3.06%"},
      {"smiles": "O=C(CC(CC(=O)c1ccccc1)c1ccco1)c1ccccc1", "activity change, negative = inhibition": "-38.2%"},
      {"smiles": "CC(=O)NC(c1ccccc1)c1nc(-c2ccccc2C)cs1", "note": "(centres undefined)", "activity change, negative = inhibition": "-25.4%"},
      {"smiles": "CC(C)(C)c1ccccc1NC(=O)CN1C(=O)NC2(CCCC2)C1=O", "activity change, negative = inhibition": "19.2%"},
      {"smiles": "O=C1Nc2cc(Cl)c(Cl)cc2N(O)N1c1ccccc1Cl", "activity change, negative = inhibition": "-10%"},
      {"smiles": "Cc1cccc(NC(=O)C2CCN(S(=O)(=O)c3c(C)noc3/C=C/c3ccco3)CC2)c1", "activity change, negative = inhibition": "-40%"},
      {"smiles": "O=C(/C=C/c1ccccc1)Oc1coc(CSc2ncccn2)cc1=O", "activity change, negative = inhibition": "9.32%"},
      {"smiles": "COc1cc(OC)cc(C(=O)Nc2cc3nn(-c4ccccc4)nc3cc2Cl)c1", "activity change, negative = inhibition": "99.1%"},
      {"smiles": "Cc1cccc(NC(=O)c2ccc3nc(C(C)C)oc3c2)c1C", "activity change, negative = inhibition": "-5.74%"},
      {"smiles": "CNS(=O)(=O)c1cccc(C(=O)NC2CCCc3ccccc32)c1", "note": "(centres undefined)", "activity change, negative = inhibition": "-19.2%"},
      {"smiles": "Cc1cccc(-n2nc3c(c2NC(=O)c2ccc(Br)o2)CSC3)c1C", "activity change, negative = inhibition": "14.4%"},
      {"smiles": "CC(C)c1ccc(S(=O)(=O)N2CCN(C(=O)c3ccc(N4CCCC4)c([N+](=O)[O-])c3)CC2)cc1", "activity change, negative = inhibition": "-16.3%"},
      {"smiles": "CCC(=O)c1ccc(OCC(O)CN2CCN(c3cccc(C(F)(F)F)c3)CC2)cc1", "note": "(centres undefined)", "activity change, negative = inhibition": "-2.36%"}
    ]}
  ]
}
